Experimental data: publication PMC5540273 (PLoS ONE, 2017)

test system: T1, VPS34; settings: concentration: 1 μM,replicates: in singlicate; n = 1
T1 construct: gene PIK3C3
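Note: KINOMEscan kinase panel screen.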

Compound | %Inh [%]
CS(=O)(=O)Nc1ccc(-c2ccnc3[nH]ccc23)cc1 [GSK993273] | 31
O=C(NCC1CC1)c1ccc(-c2cc(C(=O)NC3CC3)ccc2F)cc1 [GW810445] | 16
Cc1cccc2c(-c3ccncc3)c(-c3ccc(F)cc3)nn12.Cl [GW461487] | 18
Cn1ccc2ncnc(Oc3ccc(NC(=O)Nc4cnn(C(C)(C)C)c4)c(Cl)c3)c21 | 16
Cn1cc(-c2cccc3c(N)c(C(N)=O)nnc23)cn1 | 46
C[C@@H]1CCN(C(=O)N2CCCC2)C[C@@H]1N(C)c1ncnc2[nH]ccc12 | 0
Cl.Nc1n[nH]c2cc(-c3ccccn3)ccc12 [GSK2189892] | 10
Cl.c1ccc(Oc2ccc(Nc3ccnc4cc(-c5ccc(CN6CCNCC6)o5)ccc34)cc2)nc1 [GW567142] | 0
CCNCC(Cc1ccccc1)NC(=O)c1cc(Br)c(-c2ccnc3[nH]ccc23)s1.Cl.Cl (stereo not shown) [GSK1383280] | 0
Cc1ccc(Nc2ccnc(Nc3ccc4c(c3)CS(=O)(=O)C4)n2)cc1O.Cl [GW579362] | 76
COc1cccc(C2=C(Nc3cccc(Cl)c3)C(=O)NC2=O)c1 [SB-341556] | 0
CCN1CCN(CCCC(=O)Nc2n[nH]c3nc(-c4ccc(O)cc4)c(Br)cc23)CC1 [SB-731579] | 0
CSc1nccc(-c2c(-c3ccc(F)cc3)ncn2CCCN2CCOCC2)n1.Cl [SB-217146] | 16
COc1cc2nccc(Nc3ccc(Oc4ccccc4)cc3)c2cc1OC.Cl [GI261656] | 10
CS(=O)c1ccc(-c2coc3ccc(-c4n[nH]c(=O)o4)cc23)cc1 (stereo not shown) | 94.3
Cn1ccc2ncnc(Oc3ccc(NC(=O)Nc4ccnc(C(F)(F)F)c4)c(Cl)c3)c21 | 0
CN1CCN(CCCNc2nccc(-c3c(-c4ccc(F)cc4)nn4cc(C(N)=O)ccc34)n2)CC1 [GW622475] | 19
O=C(NOCC1CC1)c1cc(Br)c(F)c(F)c1Nc1ccc(I)cc1Cl | 0
COc1cccc(CNC(=O)NC2CCN(c3ccnc(Nc4cc(OC)c(OC)c(OC)c4)n3)C2)c1 (stereo not shown) [GSK1379765] | 0

Compound | %Inh [%]
COc1cc(Nc2nccc(N3CCC(NC(=O)c4cccc(C#N)c4)C3)n2)cc(OC)c1OC (stereo not shown) [GSK1379751] | 0
COC(=O)c1cccc(NC(=O)NC2CCN(c3ccnc(NCc4ccc(F)cc4)n3)CC2)c1 [GSK1379860] | 17
Cn1ccc2ncnc(Oc3ccc(NC(=O)Nc4cc(C(C)(C)C)on4)c(Cl)c3)c21 | 16
O=C1NCCc2[nH]c(-c3ccncc3)cc21 | 25
Nc1nccc(-c2ccc3c(N)n[nH]c3c2)n1 [GSK1034945] | 0
CC(=O)Nc1ccc(-c2cc3ncnc(SCC(=O)O)c3s2)cc1 | 0
NC(=O)c1ccc(-c2cc3ncnc(SCC(=O)O)c3s2)cc1 | 0
Cc1cccc(-c2nc(Nc3ccncc3)c3sccc3n2)n1 [GW869641] | 32
Cn1ccc2ncnc(Oc3ccc(NC(=O)Nc4cncc(C(F)(F)F)c4)c(Cl)c3)c21 | 0
OCCn1cc(-c2cnc3nnn(Cc4ccc5ncccc5c4)c3n2)cn1 | 17
C[C@@H]1CNc2c(sc3ccc4nc(-c5ccc(O)cc5)ccc4c23)C(=O)N1 | 9
FC(F)(F)c1cc(Br)cc(Nc2nccc(-c3cnn4ncccc34)n2)c1 [GW810578] | 64
NC(=O)Nc1sc(-c2ccc(F)cc2)cc1C(N)=O [GW789449] | 22
c1ccc(Oc2ccc(Nc3ccnc4ccc(-c5ccccn5)cc34)cc2)cc1 [GW407034] | 0
CCn1c(-c2nonc2N)nc2cncc(CNC3CCNCC3)c21.Cl [SB-747651] | 0
CN(c1ccccc1CNc1nc(Nc2ccc3c(c2)CC(=O)N3)ncc1C(F)(F)F)S(C)(=O)=O | 0
Cc1ccc(C(=O)Nc2ccc(Oc3ccc4nc(NC(=O)C5CC5)cn4c3)c(F)c2)c(=O)n1-c1ccccc1 | 43
C[C@@H](Oc1cc(-n2cnc3ccc(-c4ccncc4)cc32)sc1C(N)=O)c1ccccc1Cl [GSK483724] | 96.4
